Assay outcomes from PubChem BioAssay.
Compounds with a hit are over-represented: about 7.9% of the library has one in this group of screens.
MCF10A rereplic – A quantitative high throughput screen for small molecules that induce DNA re-replication in MCF 10a normal breast cells; MCF 10A DNA re-replication, Hoechst nuclear intensity, 48 h; Potency, µM (titrated, usually from 46.1 µM), for inactives: top-dose activity, positive = re-replication, most hits filed as activators; 2.9% of 350,000 active; AID 624296, 2012; note: % of control where 0% means no effect; nearly all actives have a fitted effect of over 50% in size
KB-V1 cytotox – qHTS assay for MDR1-selective chemotherapeutics: Primary screen using the drug-selected MDR subline cells KB-V1; Potency, µM (top dose mostly 46.1 µM), actives largely listed as cytotoxic; KB-V1 MDR cells viability, CellTiter-Glo, 72 h; 3.4% of 400,000 active; note: % is set by controls: 0 for no effect and ±100 for the full control effect; nearly all actives have a fitted effect of over 60% in size
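KB-V1, DMEM (no phenol red) + 10% FBS; cpd pin-transferred, titration series; 72 h, 37 degrees C; CellTiter-Glo, luminescence. Data normalized, curve-fit.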
SW480 rereplic – A quantitative high throughput screen for small molecules that induce DNA re-replication in SW480 colon adenocarcinoma cells. SW480 DNA re-replication, Hoechst DNA content imaging, 48 h. 1.8% of 340,000 active. Potency, µM (top dose mostly 46.1 µM), for inactives: top-dose re-replication activation, actives largely listed as activators. AID 624297, 2012; note: % of control where 0% means no effect; nearly all actives have a fitted effect of over 55% in size
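Cells (250 per well) received 23 nL compound or DMSO by pin tool and were kept 48 hr at 37 C, 5% CO2. Nuclei were then stained with Hoechst for 40 min and scanned for DNA content.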
HT1080 IDH1KD tx – qHTS for induction of synthetic lethality in tumor cells producing 2HG: qHTS for the HT-1080-IDH1KD cell line; HT-1080 IDH1 knockdown viability, ATP luminescence, 48 h; Potency, µM (highest dose often 46.1 µM), for the others: top-dose activity, negative = toxicity, actives largely listed as cytotoxic; 2% of 360,000 active; AID 686971, 2013;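 note: 0% = DMSO wells and -100% = cell-free medium wells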
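Assay cells: HT-1080 with IDH1 knockdown, 750 per well, RPMI/5% FBS. Exposure: 48 h at 37 °C following 2 h pre-incubation. Read: CellTiter-Glo luminescence; fitted concentration-response, curve class assigned.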
HT1080NT lethal – qHTS for induction of synthetic lethality in tumor cells producing 2HG: qHTS for the HT-1080-NT fibrosarcoma cell line; HT-1080-NT fibrosarcoma viability, CellTiter-Glo ATP luminescence, 48 h; 1.6% of 360,000 active; Potency, µM (highest dose often 46.1 µM), inactives show at the top dose activity, negative = less viability, most hits filed as cytotoxic;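 note: NT is the 2HG producing partner of a matched IDH1 knockdown line; 0% = DMSO-treated cells and -100% = media-only wells without cells; nearly all actives have a fitted effect of over 55% in size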
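Viability of the 2HG-overproducing fibrosarcoma line after 48 hours of compound exposure at 37 degrees C was determined by luminescence with CellTiter-Glo, and concentration-effect curves were then fitted and categorized.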
KB-3-1 cytotox – qHTS assay for MDR1-selective chemotherapeutics: Primary screen using the parental adenocarcinoma cell KB-3-1 | KB-3-1 viability, CellTiter-Glo ATP luminescence, 72 h | 1.4% of 400,000 active | Potency, µM (series often up to 46.1 µM), most hits filed as cytotoxic; note: % is set by controls: 0 for no effect and ±100 for the full control effect; nearly all actives have a fitted effect of over 60% in size
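72 h, 37 °C compound treatment of KB-3-1 parental cells; CellTiter-Glo added, 10 min, luminescence read. Data corrected against DMSO-only plates and normalized before curve fitting.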
Active calls of the source: *; i = inactive; ? = inconclusive; . = not tested or not shown; ! = not active in a repeat. Calls come from the whole dose curve; as a rule, active = well fitted curve in the direction sought with a large enough effect; inconclusive = small, poorly fitted or top-dose-only effect, or another doubt; inactive = no such curve, though single readings can be large; an effect the other way counts as inactive or inconclusive. Potency is the fitted concentration of half-maximal effect.

SMILES | MCF10A rereplic | KB-V1 cytotox | SW480 rereplic | HT1080 IDH1KD tx | HT1080NT lethal | KB-3-1 cytotox
O=C(CSc1nc(Nc2ccccc2)nc(N2CCOCC2)n1)Nc1ccc(Br)cc1F | 15µM* | i | ? | 1% | -1% | i
COc1ccccc1NS(=O)(=O)c1cc(NC(=O)CNC(=O)c2cc(C)cc(C)c2)ccc1C | 6% | 18µM* | ? | 0% | 5% | i
Cc1ccc(-c2nn(-c3ccccc3)cc2CO)cc1 | -1% | i | -5% | -14% | -8% | i
O=C(NCc1ccco1)c1ccc(Cn2c(SCc3ccccc3)nc3cccnc32)cc1 | . | i | . | . | . | i
Cc1c2ccncc2cc2c1[nH]c1ccccc12 | 16µM* | ? | 23µM* | 13µM* | 18µM* | ?
O=C(c1ccccc1)C(CCc1ccccn1)CCc1ccccn1 | 6% | i | 2% | -3% | -2% | i
C=CCn1c(-c2ccc(OC)cc2)csc1=Nc1c(C)n(C)n(-c2ccccc2)c1=O | 1% | 8.2µM* | 2% | -14% | -18% | 16µM*
CC(C)c1nc(N2CCN(C(=O)c3ccccc3)CC2)c(C#N)c2c1COC(C)(C)C2 | ? | ? | 17% | 9% | 15% | ?
C[C@@H]1CN([C@H](C)CO)C(=O)CCCn2cc(nn2)CO[C@H]1CN(C)S(=O)(=O)c1ccc(C#N)cc1 | . | i | . | 10% | -10% | i
Cc1cc(NC(=O)c2ccco2)ccc1NC(=O)c1ccco1 | -2% | 23µM* | -5% | -26% | ? | ?
Cc1cc(/C=N/NC(=O)c2ccc(CN3CCOCC3)cc2)c(C)n1-c1ccccc1 | 25% | 16µM* | 4% | -7% | 7% | i
CCc1nc(Nc2ccncc2)c2oc3ccccc3c2n1 | ? | i | 18µM* | 23µM* | ? | 8.2µM*
O=C(O)CCC(=O)c1ccc(C2CCCCCC2)cc1 | . | i | . | 2% | 22% | i
CN(/C=C/c1c([N+](=O)[O-])c(=O)n(C)c(=O)n1C)c1ccccc1 | 1% | i | -8% | 11% | 2% | i
Cc1ccc(-c2csc3nnc(SCC(=O)Nc4cccc(C)n4)n23)cc1 | 3% | 7.3µM* | -2% | -3% | -6% | i
C/C=C/c1c(F)c(F)c(Oc2ccc(C(=O)O)cc2)c(F)c1F | ? | i | -6% | 3% | 16µM* | i
COc1ccccc1/C=C1\S/C(=N/NC(=O)c2cccc(Br)c2)NC1=O | 10µM* | ? | 16% | ? | ? | 8.2µM*
Cc1cccc(CNS(=O)(=O)c2ccc(-c3coc(C)n3)cc2)c1 | . | i | . | . | . | i
O=C(NCC1CCCO1)c1cc(-c2ccccc2)nc2ccc(Br)cc12 (stereo not given) | 14% | i | -2% | 2% | -4% | i
CC(C)C[C@@H](CO)N(Cc1ccccc1)S(=O)(=O)N(Cc1ccccc1)[C@@H](CO)CC(C)C | ? | ? | 0% | ? | ? | 23µM*!
COc1ccccc1NC(=O)Nc1nc(CC(=O)NCc2ccccn2)cs1 | ? | i | 12µM* | -7% | -11% | i
